Measurements: PubChem BioAssay (NCATS)
Inconclusive results are not listed. Active and inactive are the calls of the source. Calls come from the whole dose curve; as a rule, active = well fitted curve in the direction sought with a large enough effect in the signal ratio, with a control signal flat (not every such curve was filed as active); inconclusive = small, poorly fitted or top-dose-only effect, or effect the other way, or a change in a side signal; inactive = no such curve, though single readings can be large or run the other way; the % refers to the signal ratio.

Target: Estrogen receptor (Homo sapiens) (UniProt P03372)
Experiment: qHTS assay for small molecule antagonists of estrogen receptor alpha signaling (AID 588513)
Conditions: ER-alpha-UAS-bla HEK293, beta-lactamase ratio, antagonist mode; series mostly up to 76.9 µM
Excerpt: NIH Chemical Genomics Center [NCGC]
U.S. Environmental Protection Agency [EPA]
National Institutes of Environmental Health Sciences [NIEHS]
National Toxicology Program [NTP]
Estrogen receptor alpha (ER-alpha) is an important member of nuclear hormone receptors. ER-alpha plays important role in breast cancer as well as in other women's health issues. The majority of breast cancers is estrogen receptor (ER) positive and depends on estrogen for growth. There is also growing concern for some of environmental chemicals which may contribute the increasing the incidence of breast cancer. Therefore, it is important to understand the effect of environmental chemicals in ER-alpha signaling pathway.
NCGC Assay Protocol Summary
Using a beta-lactamase reporter-gene under control of the ER response element, a cell-based assay [ER-alpha-UAS-bla GripTiteTM cell-Based Assay from Invitrogen] was used to measure ER-alpha signaling pathway in antagonist mode. ER-alpha-UAS-bla-GripTite HEK 293 cells were used with assay medium containing 2% charcoal/dextran treated FBS, 0.1 mM NEAA and 1 mM sodium pyruvate. Cells were cultured in this assay medium overnight in the flasks before the assay. The assay was performed in clear bottom black Greiner 1536-well plates. 17-beta-estradiol was used as a positive control in the screen. Library compounds were measured for their ability to inhibit the reporter gene activity. Compounds were screened in a titration series in 1536-well format. […] Data was normalized relative to 17-beta-estradiol control (0.5nM, 100%), and DMSO only wells (basal, 0%). Concentration-response titration points for each compound were fitted to the Hill equation yielding concentrations of half-maximal inhibition (IC50) and maximal response (efficacy) values.
qHTS protocol for ER-alpha beta-lactamase assay in antagonist mode
[Step] [Parameter] [Value] [Description]
1. Reagent; 5 uL; 5000 cells/well
2. Incubation; 37 C for 4 hrs
- Dose response, Start 38uM, 1:2 dilutions with duplicates
- Two columns with 38 and 19uM (final) concentration.
5. Agonist (Stimulator); 1uL; 17-beta-estradiol at 0.5nM (final) concentration
6. Incubation; 37 C for 18 hrs
7. Detection reagent; 1 uL of CCF4-dye
8. Incubation; RT for 2 hrs
9. Detection; Fluorescence; Envision plate reader or Acumen plate reader

Sequence of Estrogen receptor (Homo sapiens) (P03372 whole entry, looked up): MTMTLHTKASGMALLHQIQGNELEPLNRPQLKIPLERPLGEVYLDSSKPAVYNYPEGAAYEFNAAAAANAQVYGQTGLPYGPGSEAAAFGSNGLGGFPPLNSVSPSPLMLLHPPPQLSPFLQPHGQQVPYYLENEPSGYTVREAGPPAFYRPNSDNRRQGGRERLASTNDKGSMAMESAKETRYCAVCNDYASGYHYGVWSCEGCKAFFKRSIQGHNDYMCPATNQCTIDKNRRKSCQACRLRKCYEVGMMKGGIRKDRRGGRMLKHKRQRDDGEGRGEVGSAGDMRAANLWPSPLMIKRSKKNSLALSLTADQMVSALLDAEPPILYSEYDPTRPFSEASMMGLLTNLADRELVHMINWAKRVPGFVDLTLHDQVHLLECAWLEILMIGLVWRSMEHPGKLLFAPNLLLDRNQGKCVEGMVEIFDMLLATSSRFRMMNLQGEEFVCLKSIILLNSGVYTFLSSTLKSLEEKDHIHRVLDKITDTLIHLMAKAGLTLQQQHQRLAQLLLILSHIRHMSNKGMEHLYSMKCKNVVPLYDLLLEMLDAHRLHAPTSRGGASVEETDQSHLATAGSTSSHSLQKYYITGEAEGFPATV

Structure (SMILES) | outcome
CC(C)(Oc1ccc(C2CC2(Cl)Cl)cc1)C(=O)O (stereo not given) | inactive
COc1ccc2[nH]cc(CCNC(C)=O)c2c1 | inactive
Cn1c(=O)c2[nH]cnc2n(C)c1=O | inactive
Nc1ccn([C@H]2CC[C@@H](CO)O2)c(=O)n1 | inactive
COc1ccc2c(c1)c(CC(=O)O)c(C)n2C(=O)c1ccc(Cl)cc1 | inactive
Cc1ccc(-c2cc(C(F)(F)F)nn2-c2ccc(S(N)(=O)=O)cc2)cc1 | inactive
NCCS(=O)(=O)O | inactive
Cc1cn([C@H]2C[C@H](N=[N+]=[N-])[C@@H](CO)O2)c(=O)[nH]c1=O | inactive
CCOC(=O)C(C)(C)Oc1ccc(Cl)cc1 | inactive
Nc1c2c(nc3ccccc13)CCCC2 | inactive
CC(C)C(=O)Nc1ccc([N+](=O)[O-])c(C(F)(F)F)c1 | inactive
CC(C)Cc1ccc(C(C)C(=O)O)cc1 (stereo not given) | inactive
NS(=O)(=O)c1cc2c(cc1Cl)NCNS2(=O)=O | inactive
O=c1[nH]cc(F)c(=O)[nH]1 | inactive
N[C@@H](Cc1c[nH]c2ccc(O)cc12)C(=O)O | inactive
